Measured values: PubChem BioAssay (NCI)
About 83,000 compounds went through this panel and 20% of them were active in at least one assay; those are over-represented in the sample as a whole.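 Results are percent growth after 48 hours of single-concentration exposure. 100 means growth as in untreated cells, lower positive values show inhibition; negative values down to -100 show cell death.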 A number with no mark means an inactive call. Calls of active or inactive are those of the source. The calls were made as follows: active = growth percent below 10; inactive = the rest.

What follows are compounds tested on NCI/ADR-RES ovarian (assay: NCI-60 one-dose screen, 48 h (100 = growth as untreated, 0 = no growth, -100 = all killed)). Conditions: 10 µM unless noted.

For `CC(C)(C)CC(C)(C)c1ccc(OCCOCC[N+](C)(C)CC(=O)[O-])cc1`, which growth is on record?
Its growth is 111%.

For `CN(CSc1ccc(Cl)cc1)c1ccc(CSc2ccc(Cl)cc2)cc1`, which growth is on record?
The growth was 91.7%.

Which growth does the source give for `COc1ccc(C2(Cl)c3ccccc3N(c3ccccc3)c3ccccc32)cc1` here?
The growth was 21.4%.

Which growth does the source give for `CCCCC(=O)OC1CCCCC1C` (stereo not drawn) here?
Its growth is 96.7%.

How did the growth turn out when `O=P(O)(c1ccccc1)c1ccccc1I` was run?
Its growth is 98.8%.

Which growth does the source give for `O=c1[nH]c(=S)[nH]c2nc[nH]c12` here?
Its growth is 95.1%.

For `OCC(CO)(CCl)CCl`, which growth is on record?
Its growth is 99%.

Which growth does the source give for `C#CCC(C)(O)/C=C/C1=C(C)CCCC1(C)C` (stereo not drawn) here?
Its growth is 99.8%.

For `O=c1[nH]ncc(Br)c1Br`, which growth is on record?
Its growth is 38.1%.

Which growth does the source give for `Cc1ccc2[nH]cc(-c3nc(-c4cn(C)c5ncccc45)cs3)c2c1` here?
The growth was 66.7%.

With `CC(=O)OC(C)COc1ccc(-c2ccccc2)cc1` (stereo not drawn) as the compound, how does the growth read?
Its growth is 118%.

Which growth does the source give for `Fc1ccc2[nH]cc(-c3nc(-c4c[nH]c5ncccc45)cs3)c2c1` here?
Its growth is 27.1%.

For `O=C1C(Cl)=C(Nc2ccc(S(=O)(=O)c3ccc(NC4=C(Cl)C(=O)c5ccccc5C4=O)cc3)cc2)C(=O)c2ccccc21`, which growth is on record?
The growth was 43.6%.

With `Cc1oc(-c2ccccc2Cl)cc1C(=O)Nc1ccc(S(N)(=O)=O)cc1` as the compound, how does the growth read?
Its growth is 102%.

How did the growth turn out when `CCC(CC)C(=O)OC(C)COc1ccc(C(C)(C)C)cc1` (stereo not drawn) was run?
The growth was 109%.

With `CCCCC/C(=C\c1ccccc1)C1OC(C)C(C)O1` (stereo not drawn) as the compound, how does the growth read?
The growth was 100%.

Which growth does the source give for `N=C(N)c1ccc(S(N)(=O)=O)cc1` here?
Its growth is 97.5%.

For `O=C1C=C(C(O)c2ccc(O)cc2)C(=O)c2ccccc21` (stereo not drawn), which growth is on record?
Its growth is 105%.

Which growth does the source give for `N#C/C(=C\c1ccc(-c2ccc(F)cc2)o1)c1nc(-c2ccco2)cs1` here?
The growth was 107%.

How did the growth turn out when `Cc1ccc(-c2ccc(/C=C(\C#N)c3nc(-c4ccco4)cs3)o2)cc1` was run?
Its growth is 103%.

For `Cn1cc(-c2nc(-c3c[nH]c4ncccc34)cs2)c2cc(Cl)ccc21`, which growth is on record?
Its growth is 44.7%.

Which growth does the source give for `O=C(O)/C(=C/c1ccc(O)cc1)c1ccccc1` here?
The growth was 94.6%.

Which growth does the source give for `Cc1ccc2c(c1)c(-c1nc(-c3c[nH]c4ncccc34)cs1)cn2C` here?
The growth was 89.4%.

`CCCC1CCCCN1C(=O)OCC(C)C` (stereo not drawn) was tested. Which growth did it give?
Its growth is 137%.

With `COc1ccc(OCC(CO)N2CCN(c3ccccc3)CC2)cc1` (stereo not drawn) as the compound, how does the growth read?
Its growth is 99.9%.

How did the growth turn out when `N#CC1=C(N)Oc2c(c(N)nn2-c2ccccc2)C1c1ccc(Cl)cc1` (stereo not drawn) was run?
Its growth is 101%.

How did the growth turn out when `c1ccc2c(-c3nc(-c4c[nH]c5ncccc45)cs3)c[nH]c2c1` was run?
Its growth is 107%.

For `OCC1OC(n2cnc3c(Cl)ncnc32)CC1O` (stereo not drawn), which growth is on record?
The growth was 118%.

`Cn1cc(-c2nc(-c3c[nH]c4ncccc34)cs2)c2cc(Br)ccc21` was tested. Which growth did it give?
Its growth is 75%.

For `CC(c1ccccc1)N1C(=O)C(C2SC(=S)N(C(C)c3ccccc3)C2=O)SC1=S` (stereo not drawn), which growth is on record?
The growth was 97.9%.

With `Cn1c(=O)c2c(nc(N3CCCC3)n2C)n(C)c1=O` as the compound, how does the growth read?
Its growth is 103%.

For `Cn1cccc1/C=C1/SC(=S)N(CCc2ccc(O)cc2)C1=O`, which growth is on record?
The growth was 16.3%.

`CCSc1ncnc2c1ncn2C1OC(CO)C(O)C1O` (stereo not drawn) was tested. Which growth did it give?
The growth was 25.4%.

For `CN(C)CCCCC(C(=O)CBr)(c1ccccc1)c1ccccc1`, which growth is on record?
The growth was 43.9%.

For `CCCCCC1CCCCN1C(=O)OCC` (stereo not drawn), which growth is on record?
The growth was 111%.

Which growth does the source give for `O=C(/C=C/c1ccc2ccccc2c1)Nc1ncc(Cc2ccccc2)s1` here?
The growth was 32.3%.

Which growth does the source give for `Cn1cc(-c2csc(-c3cn(C(=O)OC(C)(C)C)c4ccccc34)n2)c2cccnc21` here?
Its growth is 29.3%.

For `CCCCCCCN(CCCCCCC)C(=N)c1ccnc2ccccc12`, which growth is on record?
The growth was -52.5% (active).
